Experimental data taken from PubChem BioAssay (Tox21).
Inconclusive results are not listed. The source made the active and inactive calls. Unless noted, calls come from the whole dose curve; as a rule, active = well fitted curve in the direction sought with a large enough effect in the repeat runs; inconclusive = weak or mixed curves; inactive = no such curve, though single readings can be large; an effect the other way counts as inactive or inconclusive.

Key:
[1] = qHTS assay for small molecules that induce genotoxicity in human embryonic kidney cells expressing luciferase-tagged ATAD5 (AID 651632); conditions: HEK293T ATAD5-luciferase induction, 16 h; series mostly up to 83.3 µM; note: nearly all actives have a fitted effect of over 15% in size
How it was run: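 Concentration-response screen for ATAD5 upregulation in HEK293T luciferase reporter cells; 16 hr treatment at 37C, then luminescence after 30 min with Amplite at room temperature.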

[2] = qHTS assay for small molecule agonists of the p53 signaling pathway - cell viability (AID 651633; calls by dose curve; note: nearly all actives have a fitted effect of over 30% in size; note: potency is the fitted concentration of half-maximal effect); conditions: p53RE-bla HCT-116 viability, ATP luminescence, 16 h; series mostly up to 83.3 µM
How it was run: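 p53RE-bla cells were treated with compound for 16 hours at 37 C. Cytotoxicity was then measured as CellTiter-Glo luminescence after 30 min at room temperature.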

[3] = qHTS assay for small molecules that induce genotoxicity in human embryonic kidney cells expressing luciferase-tagged ATAD5 - cell viability (AID 651634; calls by dose curve; note: nearly all actives have a fitted effect of over 25% in size; note: potency is the fitted concentration of half-maximal effect); conditions: HEK293T ATAD5-luc cells viability, CellTiter-Fluor, 15.5 h; series mostly up to 83.3 µM
How it was run: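 15.5 hr compound or vehicle exposure of HEK293T cells expressing luciferase-tagged ATAD5 at 37C; live-cell protease activity is read by fluorescence after 30 min of CellTiter-Fluor.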

[4] = qHTS assay for small molecule disruptors of the mitochondrial membrane potential (AID 720635); conditions: HepG2 mitochondrial membrane potential, Mito-MPS dye ratio; series mostly up to 83.2 µM; note: potency is the fitted concentration of half-maximal effect
How it was run: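 HepG2 cells exposed to compound 1 hr at 37C, then Mito-MPS dye 30 min. Ratio read of aggregate (540/590 nm) versus monomer (490/535 nm) fluorescence.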

[5] = qHTS assay to test for compound auto fluorescence at 590 nm (red) in HepG2 cells (AID 720674); conditions: HepG2 autofluorescence, red 540/590 nm, 1 h; series mostly up to 91.3 µM
How it was run: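 HepG2 cells, 2,000 per well in MEM with 10% FBS, attached overnight at 37 C, then got 23 nL compound or DMSO. After 1 hr at 37 C, 5% CO2, red fluorescence was read at 540/590 nm against Rose Bengal sodium as reference.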

[6] = qHTS assay to test for compound auto fluorescence at 535 nm (green) in HepG2 cells (AID 720675); conditions: green autofluorescence 485/535 nm, 1 h; series mostly up to 91.3 µM
[7] = qHTS assay to test for compound auto fluorescence at 460 nm (blue) in HEK293 cells (AID 720678); conditions: blue autofluorescence 405/460 nm; series mostly up to 91.3 µM
How it was run: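 HEK293 cells (2,000/well, medium with 10% dialyzed FBS) attached 4-5 hr, then exposed to compound overnight at 37C, 5% CO2. Blue fluorescence read at 405/460 nm, with triamterene as reference fluorophore.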

[8] = qHTS assay to test for compound auto fluorescence at 590 nm (red) in HEK293 cells (AID 720679); conditions: red autofluorescence 540/590 nm; series mostly up to 91.3 µM
How it was run: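 HEK293 cells (2,000/well, 10% dialyzed FBS) attached 4-5 hr, then dosed with compound or DMSO and incubated overnight at 37C, 5% CO2. Red fluorescence read at 540/590 nm, Rose Bengal sodium as reference fluorophore.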

[9] = qHTS assay to test for compound auto fluorescence at 535 nm (green) in HEK293 cells (AID 720680); conditions: green autofluorescence 485/535 nm; series mostly up to 91.3 µM
[10] = qHTS assay to test for compound auto fluorescence at 460 nm (blue) in HEK293 cell free culture (AID 720681); conditions: cell-free medium, autofluorescence 405/460 nm (blue); series mostly up to 91.3 µM
How it was run: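 Compounds were added to cell-free DMEM with 10% FBS and fluorescence read directly. The blue channel used 405 nm excitation and 460 nm emission, with triamterene as the reference fluorophore.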

[11] = qHTS assay to test for compound auto fluorescence at 535 nm (green) in HEK293 cell free culture (AID 720682); conditions: cell-free medium, green autofluorescence 485/535 nm; series mostly up to 91.3 µM
How it was run: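 DMEM + 10% FBS, cell-free; cpd or DMSO pinned in; Ex485/Em535 read; output as fluorescein-equivalent signal.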

[12] = qHTS assay to test for compound auto fluorescence at 590 nm (red) in HEK293 cell free culture (AID 720683); conditions: cell-free medium autofluorescence, Ex540/Em590 red; series mostly up to 91.3 µM
How it was run: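 Cell-free wells of DMEM with 10% FBS received compound, and intrinsic fluorescence was read at excitation/emission 540/590 nm. Values expressed as equivalence to Rose Bengal sodium.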

[13] = qHTS assay to test for compound auto fluorescence at 590 nm (red) in HepG2 cell free culture (AID 720684); conditions: cell-free medium autofluorescence, red 540/590 nm; series mostly up to 91.3 µM
How it was run: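 Auto fluorescence equivalency versus Rose Bengal sodium, red channel Ex/Em 540/590 nm; compounds in cell-free MEM/10% FBS; DMSO vehicle control.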

[14] = qHTS assay to test for compound auto fluorescence at 460 nm (blue) in HepG2 cell free culture (AID 720685); conditions: Cell-free culture medium, blue autofluorescence 405/460 nm; series mostly up to 91.3 µM
How it was run: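 Cell-free plates of MEM plus 10% FBS received 23 nL compound or DMSO vehicle; blue-channel (405/460 nm) intensity scored against triamterene as reference fluorophore.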

[15] = qHTS assay to test for compound auto fluorescence at 535 nm (green) in HepG2 cell free culture (AID 720686); conditions: Cell-free medium, green autofluorescence 485/535 nm; series mostly up to 91.3 µM
[16] = qHTS assay to test for compound auto fluorescence at 460 nm (blue) in HepG2 cells (AID 720687); conditions: autofluorescence 405/460 nm, 1 h; series mostly up to 91.3 µM
How it was run: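 HepG2 cells in MEM with 10% FBS, attached overnight at 37 C, were exposed to compound or DMSO for 1 hr at 37 C, 5% CO2. Blue fluorescence was read at 405/460 nm, with triamterene as reference fluorophore.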

[17] = qHTS assay for small molecule disruptors of the mitochondrial membrane potential - cell viability (AID 720634; calls by dose curve;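 note: human HepG2 liver cancer cells; nearly all actives have a fitted effect of over 20% in size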); conditions: HepG2 viability, ATP luminescence (CellTiter-Glo), 1 h; series mostly up to 83.2 µM
How it was run: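 In this qHTS format, HepG2 cells plated overnight were pinned with compound, incubated 1 hr, and assayed for ATP luminescence with CellTiter-Glo after m-MPI dye addition.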

[18] = molecular target: Glucocorticoid receptor (Homo sapiens) (UniProt P04150); experiment: qHTS assay to identify small molecule agonists of the glucocorticoid receptor (GR) signaling pathway (AID 720691; active = well fitted activation curve with a large enough effect in the signal ratio in the repeat runs, not every such curve was filed as active; the % refers to the signal ratio); conditions: GR-bla HeLa, beta-lactamase reporter ratio, 18 h; activation: at 62.4 µM (top of the series)
Chain of Glucocorticoid receptor (Homo sapiens) (P04150 whole entry, looked up): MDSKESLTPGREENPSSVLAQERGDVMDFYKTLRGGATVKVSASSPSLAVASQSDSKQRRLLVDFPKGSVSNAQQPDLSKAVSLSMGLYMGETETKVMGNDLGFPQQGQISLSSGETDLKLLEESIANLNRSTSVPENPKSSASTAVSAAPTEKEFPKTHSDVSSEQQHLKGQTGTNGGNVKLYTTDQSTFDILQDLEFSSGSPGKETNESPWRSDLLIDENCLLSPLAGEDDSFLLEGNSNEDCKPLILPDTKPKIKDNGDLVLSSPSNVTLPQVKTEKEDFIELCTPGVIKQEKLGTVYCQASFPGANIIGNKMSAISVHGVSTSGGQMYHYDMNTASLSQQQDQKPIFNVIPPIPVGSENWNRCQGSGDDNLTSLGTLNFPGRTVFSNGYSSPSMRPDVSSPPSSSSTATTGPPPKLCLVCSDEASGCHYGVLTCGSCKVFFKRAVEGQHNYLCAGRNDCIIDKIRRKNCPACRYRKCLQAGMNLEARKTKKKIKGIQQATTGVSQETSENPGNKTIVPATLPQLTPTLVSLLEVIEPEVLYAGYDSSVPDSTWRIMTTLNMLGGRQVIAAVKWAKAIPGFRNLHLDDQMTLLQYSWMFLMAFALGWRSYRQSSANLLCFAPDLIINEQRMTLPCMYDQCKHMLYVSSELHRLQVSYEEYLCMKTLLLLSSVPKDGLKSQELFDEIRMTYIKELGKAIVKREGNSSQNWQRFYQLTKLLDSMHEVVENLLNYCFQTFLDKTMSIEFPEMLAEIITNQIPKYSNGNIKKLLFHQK
How it was run: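 Measures GR pathway activation through a GRE-beta-lactamase reporter stably integrated in HeLa cells, with 18 h compound treatment at 37 C and fluorescence detection using a FRET substrate.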

[19] = molecular target: Glucocorticoid receptor (Homo sapiens) (UniProt P04150); experiment: qHTS assay to identify small molecule antagonists of the glucocorticoid receptor (GR) signaling pathway (AID 720692; active = well fitted inhibition curve with a large enough effect in the signal ratio in the repeat runs, not every such curve was filed as active; the % refers to the signal ratio; note: potency is the fitted concentration of half-maximal effect); conditions: GR-bla HeLa, beta-lactamase FRET ratio, dexamethasone-stimulated, 18 h; series mostly up to 58.5 µM
How it was run: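 Tox21 10K library screened in concentration-response for blockade of dexamethasone (5 nM final)-induced GRE-bla reporter activity in HeLa cells; 18 h treatment, fluorescence read.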
% is set by controls: 0 for no effect and ±100 for the full control effect.

CCN=C1C=CC(=C(c2ccc(N(CC)CC)cc2)c2ccc(N(CC)CC)cc2)c2ccccc21
inactive: Potency [1] | Potency [5] | Potency [6] | Potency [7] | Potency [8] | Potency [9] | Potency [10] | Potency [11] | Potency [12] | Potency [13] | Potency [14] | Potency [15] | Potency [16]
active: Potency [2] 30.5 µM | Potency [3] 34.2 µM | Potency [4] 0.0076 µM

C=CC(=O)OCC(O)COc1ccccc1 (centres undefined)
inactive: Potency [1] | Potency [17] | Potency [5] | Potency [6] | Potency [7] | Potency [8] | Potency [9] | Potency [10] | Potency [11] | Potency [12] | Potency [13] | Potency [14] | Potency [15] | Potency [16]
active: Potency [2] 54.5 µM

CCN(CC)CCOC(=O)C1(C2CCCCC2)CCCCC1
inactive: Potency [1] | Potency [3] | Potency [17] | Potency [5] | Potency [6] | Potency [7] | Potency [8] | Potency [9] | Potency [10] | Potency [11] | Potency [12] | Potency [13] | Potency [14] | Potency [15] | Potency [16] | Potency [18] | Potency [19]

CCCOc1sc(C(=O)N2CCC(c3cc(CN)ccc3F)CC2)c(C)c1Br
inactive: Potency [1] | Potency [3] | Potency [17] | Potency [5] | Potency [6] | Potency [7] | Potency [8] | Potency [9] | Potency [10] | Potency [11] | Potency [12] | Potency [13] | Potency [14] | Potency [15] | Potency [16]

CCCCCCCCCCCCCC[n+]1ccccc1
inactive: Potency [1] | Potency [3] | Potency [17] | Potency [5] | Potency [6] | Potency [7] | Potency [8] | Potency [9] | Potency [10] | Potency [11] | Potency [12] | Potency [13] | Potency [14] | Potency [15] | Potency [16]
active: Potency [4] 21.7 µM

CCCN(CCc1cccs1)[C@H]1CCc2c(O)cccc2C1
inactive: Potency [1] | Potency [3] | Potency [17] | Potency [5] | Potency [6] | Potency [7] | Potency [8] | Potency [9] | Potency [10] | Potency [11] | Potency [12] | Potency [13] | Potency [14] | Potency [15] | Potency [16] | Potency [18] | Potency [19]
active: Potency [4] 24.8 µM

CSc1c(Cl)c(Cl)c(Cl)c(Cl)c1Cl
inactive: Potency [1] | Potency [3] | Potency [17] | Potency [5] | Potency [6] | Potency [7] | Potency [8] | Potency [9] | Potency [10] | Potency [11] | Potency [12] | Potency [13] | Potency [14] | Potency [15] | Potency [16] | Potency [18] | Potency [19]

COc1cc(C(C)C)c2c(c1)S(=O)(=O)N(COc1cc(=O)n3cccc(OCCN4CCCCC4)c3n1)C2=O
active: Potency [19] 10.4 µM
inactive: Potency [1] | Potency [3] | Potency [17] | fluorescence, relative to Rose Bengal [5] 0.436% [at 18.6 µM] | fluorescence, % of fluorescein control [6] -0.0646% [at 18.6 µM] | fluorescence, % of triamterene [7] 0.0293% [at 18.6 µM] | fluorescence, % of fluorescent control [8] 0.266% [at 18.6 µM] | fluorescence, % of fluorescein [9] -0.188% [at 18.6 µM] | fluorescence, % of fluorescent control [10] -0.0582% [at 18.6 µM] | activity change [11] -0.182% [at 18.6 µM, stronger effect = higher value] | fluorescence, % of fluorescent control [12] 0.355% [at 18.6 µM] | fluorescence, % of Rose Bengal [13] -0.164% [at 18.6 µM] | fluorescence, % of fluorescent control [14] -0.155% [at 18.6 µM] | fluorescence, % of fluorescein control [15] -0.0973% [at 18.6 µM] | fluorescence, % of fluorescent control [16] 0.0401% [at 18.6 µM]

O=C1NCCN1CCN1CCC(c2cn(-c3ccc(F)cc3)c3ccc(Cl)cc23)CC1
inactive: Potency [1] | Potency [17] | Potency [5] | Potency [6] | Potency [7] | Potency [8] | Potency [9] | Potency [10] | Potency [11] | Potency [12] | Potency [13] | Potency [14] | Potency [15] | Potency [16]
active: Potency [3] 29.8 µM

Cc1nc(Nc2ncc(C(=O)Nc3c(C)cccc3Cl)s2)cc(N2CCN(CCO)CC2)n1
inactive: Potency [1] | Potency [2] | Potency [17] | Potency [5] | Potency [6] | Potency [7] | Potency [8] | Potency [9] | Potency [10] | Potency [11] | Potency [13] | Potency [14] | Potency [15] | Potency [16]

CC(=O)Nc1ccc(O)cc1
inactive: Potency [1] | Potency [3] | Potency [17] | Potency [4] | Potency [5] | Potency [6] | Potency [7] | Potency [8] | Potency [9] | Potency [10] | Potency [11] | Potency [12] | Potency [13] | Potency [14] | Potency [15] | Potency [16]

O=C1C=CC(=O)N1c1ccccc1
inactive: Potency [1] | Potency [5] | Potency [6] | Potency [7] | Potency [8] | Potency [9] | Potency [10] | Potency [11] | Potency [13] | Potency [14] | Potency [15] | Potency [16]
active: Potency [2] 48.6 µM | Potency [4] 48.6 µM
